Compounds with a hit are over-represented: about 11% of the library has one in this group of screens.
INS promoter inh: inhibitors of insulin promoter-driven GFP, primary screen, imaging, TRM-6 cells (human fetal islet line), eGFP reporter, cell count; reporter expression induced with tamoxifen; inhibition, % at 2 µM; hit rate 0.9% among 130,000;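 active means inhibition above the mean plus 3 SD, with well images judged a real hit on visual review, cut at about 60% in these data, passing the limit was not always enough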
L major viab: Leishmania major promastigote growth inhibition, primary screen | Leishmania major promastigotes, resazurin fluorescence viability | inhibition, % at 10 µM | hit rate 9% among 200,000 | AID 1063, 2008; in the data active means inhibition above about 50%;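 further: promastigotes grown with compound for 44 hours at 28 °C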
Insulin prom up: insulin promoter activators in MIN6 cells, imaging, high-content screening, mouse beta cells; MIN6 insulin promoter-GFP reporter; active compounds read high; z-score at 5 µM; hit rate 0.3% among 190,000; AID 1625, 2009;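 active means z-score above 3 at 5 µM with at least 500 cells counted in the well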
Autophagy HCS: autophagy modulators in MEF cells, primary screen, imaging, high-content, MEF GFP-LC3; MEF GFP-LC3 puncta imaging; test concentration mostly 10 µM; calls only at 10 µM (by protocol); hit rate 0.98% among 190,000;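 active means percentage of spot-positive cells more than 3 SD above its plate mean, without a fluorescence outlier flag or 80% toxicity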
WT yeast gro inh: growth inhibition of WT strain, primary screen, mitochondrial fusion inhibitor project, WT and mutant strains, chemical genetic; mitochondrial fusion phenotypic screen; inhibition, % at 10 µM; hit rate 2.1% among 190,000; AID 1362, 2008; in the data active means inhibition above about 58%; tested in S. cerevisiae
Each line names hits and unclear results; the compound was inactive in the other large screens.

COc1ccc2cc(/C=C/C(=O)c3ccco3)c(Cl)nc2c1	none
CCNC(=S)NNc1nc(N2CCCCC2)nc(N2CCOCC2)n1	none
N#C/C(=C/c1ccc(-c2ccccc2)o1)c1nc(-c2cccs2)cs1	Autophagy HCS active (no result: Insulin prom up)
COc1nc(N=C(N)N)nc2ccc(C)cc12	none (no result: INS promoter inh)
Cc1cc(C)c(C)c(S(=O)(=O)N2CCN(c3ccc(O)cc3)CC2)c1C	L major viab 55
O=C(CC(SCCO)c1ccc2c(c1)OCO2)c1ccco1 (stereo unspecified)	L major viab 56.5 (no result: INS promoter inh)
CCN(CC)S(=O)(=O)c1cccc(N=NC2=C(O)CCCC2=O)c1	L major viab 60.7
O=C(CN1CCc2ccccc2C1)Nc1ccccc1N1CCCCCC1	WT yeast gro inh 61.4
O=C(NCc1ccc2c(c1)OCO2)c1ccco1	none (no result: INS promoter inh)
COc1ccc(NC(=O)CN2C(=O)N(C)Cc3ccccc32)c(C)c1	none
CCOC(=O)c1ccc(N/C=C\C(=O)c2cccc(OC)c2)cc1	none
O=C(NCc1ccccc1)NC1(C(=O)N2CCOCC2)CCCCC1	none (no result: INS promoter inh)
C/C(=N/NC(=O)CNC(=O)Cc1ccccc1)c1ccco1	L major viab 63
Cc1cccc(N2CCN(CC(=O)Nc3nccs3)CC2)c1C	none (no result: Insulin prom up)
CC(=O)NS(=O)(=O)c1ccc(NC(=O)c2ccc3c(c2)C(=O)N(CCC(C)C)C3=O)cc1	none
COC(=O)/C(C#N)=C/c1c(Oc2cccc(C)c2C)nc2ccccn2c1=O	none (no result: INS promoter inh, L major viab, Autophagy HCS, WT yeast gro inh)
Cc1cc(C)c(S(=O)(=O)N2CCOC2CNC(=O)C(=O)NCCCn2ccnc2)c(C)c1 (stereo unspecified)	none (no result: INS promoter inh, L major viab, Autophagy HCS, WT yeast gro inh)
N=c1c(C(=O)NCc2ccco2)cc2c(=O)n3ccccc3nc2n1Cc1ccc(Cl)cc1	WT yeast gro inh 74
Cc1[nH]c2ccccc2c1/C=N/Nc1nc(Nc2ccccc2)nc(N2CCOCC2)n1	L major viab 100 (no result: Insulin prom up)
Cc1ccc(C(=O)NCC(=O)OCC(=O)c2ccc3c(c2)NC(=O)CO3)cc1	none
CCc1ccc(OCC2c3cc(OC)c(OC)cc3CCN2C(=S)NC)cc1 (stereo unspecified)	WT yeast gro inh 75
CC(C)(C)c1ccccc1NC(=S)NCc1ccccc1	WT yeast gro inh 63 (no result: INS promoter inh)
CC1CCc2nc(NC(=O)CN3CCN(Cc4ccc5c(c4)OCO5)CC3)sc2C1 (stereo unspecified)	L major viab 99.4
CN(C)/C=N/c1ncc(-c2ncc(C(F)(F)F)cc2Cl)cn1	none
COc1ccc2c(OC)cc(-c3ccccc3)nc2c1	INS promoter inh 100.0 (no result: Insulin prom up)
Cc1ccc(NC(=O)c2cc(S(=O)(=O)N3CCC4(CC3)OCCO4)ccc2F)cc1	L major viab 96
Cc1ccc(CN(Cc2cc3cc4c(cc3[nH]c2=O)OCCO4)Cc2nnnn2Cc2ccco2)cc1	none
O=C(C1CC1)N1CCC(c2nc(-c3ccc(S(=O)(=O)N4CCCC4)cc3)no2)CC1	L major viab 53 (no result: Insulin prom up)
CCOc1ccc(Cl)cc1S(=O)(=O)N1CCN(c2ccc(C)c(C)c2)CC1	L major viab 89.0
COc1ccc(NC(=S)NCCc2ccc(F)cc2)c(OC)c1	none
COc1ccc(C2CC(c3ccc4ccccc4c3)=NN2C(=O)CNC2CCCCC2)cc1 (stereo unspecified)	L major viab 100, Autophagy HCS active
Cc1cc(C)c2sc(N(CCN(C)C)C(=O)c3c(F)cccc3F)nc2c1	WT yeast gro inh 62
Cc1nn(Cc2c(F)cccc2Cl)c(C)c1NC(=O)C1CC1	none
Cc1nn(-c2ccccc2)c(N)c1Sc1ccc([N+](=O)[O-])cc1	none (no result: INS promoter inh)
CCOC(=O)c1c(-c2ccc(F)cc2)csc1NC(=O)C1CCCO1 (stereo unspecified)	none (no result: INS promoter inh)
CCCCNC(=S)Nc1ccc(Cl)cc1	none
CCOC(=O)N/N=C(C)/C=C/c1ccco1	L major viab 84
N/C(Cc1ccccc1)=N\OC(=O)c1cccc2ccccc12	L major viab 97, WT yeast gro inh 81

Screens (PubChem)
